In ChEMBL document CHEMBL3988442, “University of Dundee, Small-Polar-MMV Screening Library” (2021):
Among all 85,000 compounds or so, about 440 (0.52%) showed an effect of 50% or more. Many of the other results were omitted from the sample, so strong results are more common in it than they were.

Experiment: In vitro enzyme assay to detect hydrolysis of chlorophenol red-beta-D-[…] directly proportional to the number of Toxoplasma stably expressing beta-galactosidase
Assay type: functional, organism-based, Toxoplasma gondii
Set-up: scale not given: in the data most compounds retested in dose-response had high values

Compound | Percent Effect (10 µM) [%] | Percent Effect (50 µM) [%]
CC(=O)Nc1ncc(S(=O)(=O)Nc2ccc(F)cc2)s1 | 2.51 | –
CC1(C)CCCN(C(=O)CCS(C)(=O)=O)CC1 | – | -2.783
O=C(NCCCN1CCCCC1)c1ccc(-n2ccc3ccccc32)s1 | 79.49 | –
CCN1CCN(Cc2c(-c3ccco3)[nH]c3ncccc23)CC1 | -25.08 | –
CCCc1nc(NCCCOCC)c2c(n1)c(C)nn2CC | 72.53 | –
Nc1ccnn1Cc1ccccn1 | – | -24.54
Cc1cc(C(=O)NCc2ccco2)nn1C | 56.09 | –
c1ccc(C2=NOC3(CCN(Cc4c[nH]c5ccccc45)CC3)C2)cc1 | 73.52 | –
CC(C)(C)c1cn2c(n1)C(CNCc1ccccn1)CCC2 (stereo not drawn) | 84.2 | –
Nc1ncc2c(n1)CN(C1CCCC1)C2=O | 17.83 | –
CC(=O)N[C@H]1CCO[C@@H](c2cccc(NC(=O)c3ccc(=O)[nH]n3)c2)C1 | 71.09 | –
Cc1ccc(C(=O)NCCCNCCCN(C)C)cn1 | – | 99.75
CO[C@H]1[C@@H]2CC[C@H]1CN(c1nc(C)nc3ccsc13)C2 | 70.73 | –
O=C(CCCn1cccn1)N[C@H]1C[C@@H]2OCC[C@H]12 | – | 16.13
CSc1ccc(CNc2ccn(CCC(N)=O)n2)cc1 | – | -4.331
c1cc(-c2nnc3sc(CCN4CCCC4)nn23)ccn1 | -1.928 | –
c1cc(-c2cnccn2)cc(-c2ccn(CCCN3CCCCC3)n2)c1 | -3.188 | –
CNC(C)CCNC(=O)c1cc(C)nn1C (stereo not drawn) | – | -4.64
CC(=O)Nc1cn[nH]c1 | – | -20.18
O=C(NCCc1cccs1)c1cc[nH]n1 | – | 7.034

Compound | Percent Effect (10 µM) [%] | Percent Effect (50 µM) [%]
c1cnc(-c2nn3c(CN4CCCCC4)nnc3s2)cn1 | 70.51 | –
CCc1ccc(-c2cc(C(F)(F)F)nc(N3CCC(N)CC3)n2)cc1 | 99.66 | –
O=C(CCNC(=O)c1ccoc1)NCc1ccccc1F | -6.438 | –
CCOc1ccc(CN2C(=O)CC(C)(C)C2=O)nc1 | 15.64 | –
CCN(CC(C)C#N)C(=O)c1ccc(Br)o1 (stereo not drawn) | – | 96.74
CCNc1nc(-c2cccnc2)c(-c2ccnc(NCCO)n2)s1 | 32.17 | –
COc1ccc(CNC(=O)C2=NN(c3ccc(C)cc3)C(=O)CN2)cc1 | -0.9855 | –
COc1ccc2oc(CNC(C)(CO)CO)cc2c1 | – | 4.082
CN1CCCN(C(=O)c2ccc(C#N)cc2)CC1 | – | -7.834
Cc1n[nH]cc1CNCCNc1ncc(Cl)cc1Cl | – | 5.335
CC(C)Nc1oc(-c2ccc(S(=O)(=O)N(C)C)o2)nc1C#N | -12.9 | –
COc1ccc(OCCc2sc(C3(O)CCCNCC3)nc2C)cc1.Cl (stereo not drawn) | 31.45 | –
CC(C)(C(=O)OCC(N)=O)c1ccccc1 | – | 2.133
CN(Cc1ccc(F)c(F)c1)C(=O)C1CCOCC1 | – | 0.4539
Cc1cc(C)n(CC2CCCN2CCCS(N)(=O)=O)n1 (stereo not drawn) | -7.895 | –
CN(CC(C)(CO)CO)C(=O)Nc1cc(F)cc(F)c1 | 14.95 | –
Cc1cc(C)c(C#N)c(N2CCC(Cc3ccccc3)CC2)n1 | -2.69 | –
CN(C)CCNCCC(Cc1ccccc1)C1CCOC(C)(C)C1.O=C(O)C(=O)O (stereo not drawn) | 9.919 | –
OC(c1ccccc1)C1CCNCC1 (stereo not drawn) | – | -7.409
COCc1nn(Cc2ccc(Cl)s2)c(=O)o1 | 11.6 | –

Compound | Percent Effect (10 µM) [%] | Percent Effect (50 µM) [%]
Cc1c(S(=O)(=O)NC2CC2)cc2c(C)cc(=O)n3c2c1CCC3 | 69.29 | –
CCc1noc(CC)c1CNC(=O)Nc1cccc(C(=O)N(C)C)c1 | -1.441 | –
Cc1nn(C)cc1C(=O)N1CCOC2(CCCC2)C1 | – | 5.531
CCS(=O)(=O)Cc1nnnn1-c1ccccc1 | -0.7088 | –
Cc1cc(C)nc(NC(=O)C(C)C)n1 | – | 3.231
CCSc1ccc(C(=O)NCCc2nnc[nH]2)cn1 | – | 5.402
CN(C)S(=O)(=O)NC(c1ccccc1)c1ccccc1 | – | 10.19
Nc1nc2c(c(NCc3ccncc3)n1)CCCC2 | 12.09 | –
CN(Cc1cnn(C)c1)C(=O)CN1CCCC(Cn2cncn2)C1 (stereo not drawn) | 96.23 | –
CC(C)(O)CCN1CCC(NC(=O)C2CCC2)CC1 | – | 0.697
O=S(=O)(c1ccc2c(c1)OCCO2)N1CCc2ccccc2C1 | 3.262 | –
COc1ccc(C)cc1CNC(=O)C1=NN(c2ccccc2)C(=O)CN1 | 14.43 | –
CC(NC(=O)NCCCN1CCCC1=O)c1ccco1 (stereo not drawn) | – | -1.872
Cc1cc(C)n(-c2nc(NCCCO)c3c4c(sc3n2)CCCC4)n1 | 81.16 | –
CCN1C(=O)C[C@H](CN)[C@H]1c1ccncc1 | – | 4.591
CN(CC(=O)Nc1ccsc1)C1CCS(=O)(=O)C1 (stereo not drawn) | – | -6.022
CO[C@H]1[C@@H]2CC[C@H]1CN(c1nc(C)nc3sccc13)C2 | 8.834 | –
Cn1cc(S(N)(=O)=O)c(C(F)(F)F)n1 | – | 17.97
